Screens as filed in PubChem BioAssay.
Shown are actives, neighbours in structure and some others; about 1.3% of the full set was active somewhere.
GLD-1 RNA inh: GLD-1-TGE RNA interaction inhibition (C. elegans); Q17339; purified GLD-1 + fluorescein TGE RNA, fluorescence polarization; inhibition, % at 5.96 µM; 0.44% of 320,000 active;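 active = percent inhibition above a per-plate cutoff, the plate mean of test compounds plus 3 SD, cut at about 30% in these data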;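 also: 0% = DMSO wells with GLD-1 and probe and 100% = wells lacking GLD-1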
EBV gp42 inh: blocks Epstein-Barr virus glycoprotein 42 binding | Fluorescence polarization binding assay, mP read-out | inhibition, % (tested at 21.74 µM) | 0.42% of 220,000 active; in the data active = inhibition above about 50%
Bcl-xL primary: Bcl-xL (human) inhibition; GST-Bcl-xL / FITC-Bim BH3 peptide fluorescence polarization; Q07817; inhibition, % at 10.9 µM; 0.7% of 320,000 active;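 active = inhibition above the mean of all tested compounds plus 3 SD, cutoff set per campaign, cut at about 30% in these data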;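 also: 0% = DMSO wells and 100% = unlabeled Bim-BH3 peptide competitor; inhibitors lower millipolarization by displacing the labeled peptide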
MEX-5 binding: C. elegans MEX-5 TCR-2 RNA binding activity; MEX-5/FITC-TCR2 RNA binding, fluorescence polarization; hits give low values; activity score (negative = inhibition of binding), % at 10 µM; 0.38% of 300,000 active;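 active = inhibition past about -25% in most replicates, and total fluorescence under double the plate's negative control median, limit read from the data; inconclusive = replicates evenly split on the limit, or fluorescence at least double controls; inactive = too little inhibition in most replicates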;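 also: 0% = DMSO and -100% = 5 µM competing unlabeled TCR2 RNA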
Target sequence (Q9XUB2 whole entry, looked up): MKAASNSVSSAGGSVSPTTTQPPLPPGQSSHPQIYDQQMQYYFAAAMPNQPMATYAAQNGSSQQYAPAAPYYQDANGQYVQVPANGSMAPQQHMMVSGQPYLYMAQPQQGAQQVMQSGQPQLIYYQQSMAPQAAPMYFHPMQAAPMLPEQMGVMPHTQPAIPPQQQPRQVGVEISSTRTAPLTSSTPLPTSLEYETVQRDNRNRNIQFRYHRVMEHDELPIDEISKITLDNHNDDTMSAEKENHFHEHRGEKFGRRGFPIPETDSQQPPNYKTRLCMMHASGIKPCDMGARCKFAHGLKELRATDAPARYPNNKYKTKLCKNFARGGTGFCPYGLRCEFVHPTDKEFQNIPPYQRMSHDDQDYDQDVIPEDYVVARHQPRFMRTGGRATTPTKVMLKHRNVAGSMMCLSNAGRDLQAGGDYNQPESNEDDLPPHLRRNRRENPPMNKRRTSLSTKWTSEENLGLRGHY
eLon inh: E. coli protease La inhibition; AID 602123; inhibition, % at 7.94 µM; purified E. coli Lon protease, fluorescence polarization; 0.42% of 360,000 active; P0A9M0; in the data active = inhibition above about 13%, passing the limit was not always enough;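 also: 0% = enzyme with probe and DMSO and 100% = no enzyme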
The depositor's hits bear a star; i = inactive; ? = inconclusive; / = no result shown; + = active, no number.

SMILES	GLD-1 RNA inh	EBV gp42 inh	Bcl-xL primary	MEX-5 binding	eLon inh
COc1cc(-c2cc(=O)c3ccc(O)cc3o2)cc(OC)c1OC	/	/	/	/	5
CCOC(=O)C1=C(O)/C(=C/c2cn(CC(=O)N3CCCC3)c3ccccc23)SC1=Nc1ccccc1	/	-7	/	-47*	-14
O=C(NCCc1ccccc1)C1CCN(S(=O)(=O)N2CCCC2)CC1	2	-12	2	1	-3
CC(C)N1CCc2c(sc(NC(=O)c3ccc(C(=O)c4ccccc4)cc3)c2C(N)=O)C1	-26	/	-23	4	-47
CC(C)OCCCNC(=O)C(=O)NCCCOC(C)C	19	6	40*	-1	-9
CN(C)Cc1c(O)ccc2c1O/C(=C\C=C\c1ccccc1)C2=O	24	-6	78*	?	-36
CCOC(=O)Cn1c(C)nc2ccccc21	-1	9	1	-4	-11
COc1cccc(Nc2ncccc2C(=O)NCc2ccccc2)c1	/	68*	/	/	-4
Cc1sc(NC(=O)c2ccco2)c(CN2CCCCC2)c1C	31	-11	38*	-11	4
O=C(CCN1CCN(c2ccccc2)CC1)N/N=C/c1ccc(O)c(O)c1O	/	58*	/	0	3
N#Cc1cc2c(=O)n3ccccc3nc2n(-c2ccccc2Cl)c1=O	5	9	17	-27*	-3
Cc1ccc(C(=O)N/N=C/c2ccoc2)cc1C	2	/	5	2	-25
C/C(N)=C(/C#N)C(=O)CSc1nnc(Nc2ccccc2)s1	-4	124*	-10	-1	-5
CC(NC(=O)Nc1ccc(O)cc1)(C(F)(F)F)C(F)(F)F	21	-6	23	-4	5
CC(C(=O)Nc1cccnc1)N1C(=O)c2ccccc2C1=O (stereo unspecified)	3	-12	3	-1	2
Cn1c(CNc2ccc(O)cc2)nc2ccccc21	92*	/	56*	-1	21
Brc1ccc(-c2cn3nc4c(nc3n2)CCCC4)cc1	42*	-22	75*	-11	-6
Cc1c(N2C(=O)c3ccc(Br)cc3C2=O)c(=O)n(-c2ccccc2)n1C	6	-18	0	-1	2
CCOc1ncccc1C(=O)OCC(=O)N(CC(C)C)C1CCS(=O)(=O)C1 (stereo unspecified)	0	-13	91*	1	1
c1ccc(Nc2nc3ccccc3n3nnnc23)cc1	5	42	36*	1	-30
COc1ccc(N=Cc2c(O)n(-c3cccc(C)n3)c(=O)c3ccccc23)c(OC)c1	-41	-2	-3	-69*	2
Cc1ccc2[nH]c(O)c(N=NC(=O)c3ccc(NS(=O)(=O)c4cccs4)cc3)c2c1	7	58*	12	0	-4
Cc1ccccc1NS(=O)(=O)c1cc(C(=O)N2CCCC2)ccc1C	-2	-15	48*	?	-3
O=C(COC(=O)C1CC1)Nc1ncc(C(F)(F)F)cc1Cl	26	-18	32*	-7	8
COc1ccc(C)cc1NC(=O)CN(C)S(=O)(=O)c1ccc2c(c1)CC(C)N2C(C)=O (stereo unspecified)	4	/	3	0	-9
SMILES	GLD-1 RNA inh	EBV gp42 inh	Bcl-xL primary	MEX-5 binding	eLon inh
COc1ccc(-c2cn(Cc3ccc(C(=O)NCc4ccc(C)cc4)cc3)c(C(C)N)n2)cc1 (stereo unspecified)	-1	/	0	7	-16
COc1cc(C)c(CNc2ccc(OC)c(OC)c2)cc1C	4	14	36*	-8	/
CC(Sc1ncccn1)C(=O)NC1CCCC1 (stereo unspecified)	1	/	2	/	-12
Cc1ccc(NC(=O)/C(C#N)=C/c2ccc(C)s2)c(C)c1	6	-54	48*	-54*	-9
O=C1c2cccc([N+](=O)[O-])c2C(=O)N1CCO	9	-6	2	-2	-9
COc1ccc(-c2csc(NC(=O)CSc3nc(C)nc4sc(C(=O)O)c(C)c34)n2)cc1	-5	65*	15	0	0
COc1cc2c3nnc(-c4ccc(F)cc4)c-3cn(Cc3ccccc3)c2cc1OC	-2	-44	82*	?	-5
O=c1c(O)c(-c2cccs2)oc2ccc(Cl)cc12	57*	30	46*	-5	-70
O=C(/C=C/c1ccc(OCCCF)cc1)Nc1ccnc(-c2cccnc2)n1	-16	-29	-3	-51*	-15
C=CCOC(=O)C(=O)/C=C/c1c(C)n(C)n(-c2ccccc2)c1=O	4	-6	4	0	7
CCC(C)NC(=O)c1ccc(CSCc2cccc(F)c2)o1 (stereo unspecified)	-2	110*	5	-1	-2
Cc1nnc(N2C(=O)C(O)=C(C(=O)c3ccco3)C2c2ccc(C(C)(C)C)cc2)s1 (stereo unspecified)	32*	40	33*	-5	-8
CC(=O)c1ccc(C(=O)Nc2sc3c(c2C(N)=O)CCN(Cc2ccccc2)C3)cc1	-152	/	-43	-37*	i
O=C(NCC(c1cccnc1)N1CCN(c2ccc(F)cc2)CC1)c1ccco1 (stereo unspecified)	5	-14	151*	-1	2
Nc1ccc(C(=O)N/N=C/c2sc(N3CCOCC3)nc2-c2ccccc2)cc1	8	-19	6	1	-7
O=C1CCCC(=O)C1CS(=O)(=O)c1ccccc1	2	6	7	0	-5
COc1cc(NC(=O)Cc2nn(C)c(=O)c3ccccc23)cc(OC)c1OC	-3	-19	4	-3	3
COc1ccc(C2CCCN2C(=O)Nc2ccc(Cl)cc2)cc1OC (stereo unspecified)	4	-16	-6	5	-8
O=C(CN1c2cccc3cccc(c23)S1(=O)=O)NCc1ccc(F)cc1	1	/	/	/	-13
Cc1cc(F)ccc1S(=O)(=O)N1CCCOC1CNC(=O)C(=O)NC1CCCC1 (stereo unspecified)	6	/	-3	0	-5
O=C(Nc1nc(OCC(F)(F)F)cnc1/C=C\c1ccccc1)c1ccccc1	/	/	/	/	-4
CC(=O)N/N=C/c1cc(C)n(-c2ccc(Br)cc2)c1C	-1	9	3	0	-5
CC1CCCN(C(=O)c2ccc(S(=O)(=O)Nc3ccccc3Cl)cc2)C1 (stereo unspecified)	1	/	36*	-1	-10
Cc1nc(NC(=O)c2ccccc2)sc1-c1csc(Nc2ccc(C(=O)O)cc2)n1	/	71*	/	-3	-9
COC(=O)CCC(=O)OC1(C)C(=O)C2=CN(Cc3ccco3)C(c3ccc(OC)cc3)=CC2=C(Br)C1=O (stereo unspecified)	44*	/	52*	-37*	/
SMILES	GLD-1 RNA inh	EBV gp42 inh	Bcl-xL primary	MEX-5 binding	eLon inh
CCN(CC)c1ccc(/C=C(\C#N)C(=O)c2ccc(Br)cc2)cc1	63*	+	52*	-16	i
O=C(CSc1nc(-c2ccccc2Cl)ns1)NCc1ccco1	-1	-19	-2	2	-3
CCOC(=O)C1CCCN(C(=O)COc2ccc(S(=O)(=O)N(CC)c3ccccc3)cc2)C1 (stereo unspecified)	-3	-17	-3	6	-5
COc1ccc(NS(=O)(=O)c2cc(C(=O)N3CCC3)ccc2C)cc1	4	/	2	/	12
NC(=O)c1sc2nc3c(c(-c4ccco4)c2c1N)CCCC3	2	3	11	-2	-2
CC1CCCCC12NC(=O)N(Cn1nnc3ccccc3c1=O)C2=O (stereo unspecified)	31*	-9	0	0	-8
CCCn1c(NC(=O)c2ccc(Cl)c(S(=O)(=O)N3CCCC3)c2)nc2ccccc21	3	-13	5	3	10
